Compound activity deposited in PubChem by National Center for Advancing Translational Sciences (NCATS).
MARV entry inh: inhibitors of Marburg virus binding or cell entry. Marburg virus pseudotyped entry inhibition, cell reporter. Potency, µM (doses to about 37.8 µM), without a hit: top-dose activity change, negative = inhibition, actives largely listed as inhibitors. 1.8% of 300,000 active; calls by dose curve; tested in HEK293 cells; also: potency is read from the fitted curve at half-maximal effect; % is scaled to controls: 0 for no effect and ±100 for the full control effect
HCMV antiviral: blocks human cytomegalovirus replication. 4.5% of 410,000 active. HFF cells, HCMV-luciferase reporter, 72 h; hits give low values. activity change, negative = inhibition, % at 57.5 µM. AID 1259415; in the data active = activity change below about -60%; inconclusive = no clear call, values can overlap the other calls; inactive = above about -39%; also: % is scaled to controls: 0 for no effect and ±100 for the full control effect
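Human foreskin fibroblasts infected with luciferase-reporter HCMV at MOI 1 PFU/cell, compounds at two doses. Luciferase measured 72 h post infection; normalized to buffer-only basal and Salinomycin (10uM) controls.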
FMDV antiviral: foot and mouth disease virus antiviral activity; FMDV antiviral cell-based qHTS; Potency, µM (highest dose often 57.9 µM), for the others: at the top dose activity change, negative = inhibition, actives largely listed as inhibitors; 1.2% of 410,000 active; AID 1159524; calls by dose curve; tested in HEK293T cells; also: read-out not given here; potency is read from the fitted curve at half-maximal effect; % is scaled to controls: 0 for no effect and ±100 for the full control effect; nearly all actives have a fitted effect of over 45% in size
HCV inhibitor: inhibitors of hepatitis C virus infection | Huh7.5.1 HCVcc-Cre infection, luciferase reporter, 44 h | Potency, µM (series often up to 41.8 µM), for the others: at the top dose activity change, negative = inhibition, actives largely listed as inhibitors | 3.4% of 340,000 active | AID 651820; active = well fitted inhibition curve with a large enough effect; inconclusive = small, poorly fitted or top-dose-only effect, or another doubt; inactive = no such curve, though single readings can be large or run the other way; also: potency is read from the fitted curve at half-maximal effect; % is scaled to controls: 0 for no effect and ±100 for the full control effect
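After 44 h co-culture of compound, cells and HCVcc-Cre (~0.5 moi), substrate is added for 15 min at room temperature and luciferase measured over 15 sec. Cells were seeded at 1,000/well and pre-cultured 4 h.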
SARS PLpro yeast: inhibitors of SARS-CoV papain-like protease in yeast; Potency, µM (series often up to 32.9 µM), without a hit: at the highest dose activity, positive = growth rescue, actives largely listed as activators; 0.19% of 330,000 active; S. cerevisiae expressing SARS-CoV PLpro, growth rescue; calls by dose curve; also: potency is read from the fitted curve at half-maximal effect; 0% is about no effect; nearly all actives have a fitted effect of over 55% in size
LASV entry inh: Lassa virus entry inhibition. AID 540256. 1.2% of 300,000 active. Lassa virus pseudotype entry inhibition, cell reporter. Potency, µM (series often up to 37.9 µM), for inactives: at the highest dose activity change, negative = inhibition, most hits filed as inhibitors; calls by dose curve; tested in HEK293 cells; also: potency is read from the fitted curve at half-maximal effect; % is scaled to controls: 0 for no effect and ±100 for the full control effect; nearly all actives have a fitted effect of over 50% in size
* hit, by the source's call; ? = inconclusive; . = no result shown; [ ] = another dose, or the depositor's remark. A selection: hits, their analogues and other compounds. The true share with any hit is near 8%.

SMILES | MARV entry inh | HCMV antiviral | FMDV antiviral | HCV inhibitor | SARS PLpro yeast | LASV entry inh
N[C@@H](C(=O)O)c1cc(O)ccc1Cl | . | . | -2.8% | . | . | .
CCOC(=O)C1=C(C)C(c2ccc(OC)cc2)NC(=S)N1 (centres undefined) | -8.5% | 49.3 | -21.0% | -2.4% | 2.9% | 4.8%
Cc1ccc(OCC(=O)Nc2ccc(OCc3cc(=O)n4ccsc4n3)cc2)cc1 | -2.7%[46.1 µM] | 6.6 | -18.6% | . | . | 6.3%[46.1 µM]
CN(C)C(=O)/C=C\c1cn(-c2ccccc2)nc1-c1ccc2c(c1)OCCO2 | ? | -84.9* | -5.5% | -28.5% | -1.1% | ?
C=CCOc1ccc(C[C@H](N)C(=O)NC[C@H]2O[C@@H](n3cnc4c(N)ncnc43)[C@H](O)[C@@H]2O)cc1 | . | . | -15.5% | -0.1% | -2.9% | .
Fc1ccccc1-c1nc(-c2ccccc2)oc1NCc1ccccc1 | 0.7%[14.2 µM] | . | . | . | . | .
COc1cccc(CN2C(=O)NC(C)(C3CCN(Cc4cccc(O)c4)CC3)C2=O)c1OC (centres undefined) | . | . | -12.9% | . | . | .
COc1c(C)cc(C(=O)C2CCCN(C(=O)c3ccoc3)C2)cc1C (centres undefined) | 25.7%[46.1 µM] | -81.3* | -0.5% | 9.4% | -1.8% | -3.6%[46.1 µM]
O=S(=O)(c1cc(C(F)(F)F)ccc1Cl)N1CCN(c2ncnc3ccccc23)CC1 | -27.5% | -82.2* | ? | 14.1µM* | 1.8% | ?
COc1ccc(CCC(=O)Nc2cc3c4c(c2)CCC(=O)N4CCC3)cc1 | 8.0% | -7.0 | -15.3% | -9.0% | -5.4% | 0.4%
Cc1ccc(N(CC(=O)N2CCN(c3ccc(Cl)cc3)CC2)S(=O)(=O)c2c(C)nn(C)c2C)cc1 | -0.7%[46.1 µM] | 3.3 | -12.8% | . | . | 0.0%[46.1 µM]
COc1ccc(C(=O)O)cc1S(=O)(=O)N1CCCc2ccccc21 | . | 53.9 | 3.3% | 15.1% | 0.8% | .
O=C(CSc1nc2ccc(Nc3nc(N4CCOCC4)nc(N4CCOCC4)n3)cc2s1)Nc1ccccc1F | . | -96.9* | -17.6% | ? | 1.5% | .
CC1(C)CC(=O)C2=C(C1)O[C@@]1(CCCCN3C(=O)c4ccccc4C3=O)Cc3ccccc3[C@H]2O1 | 10.7%[14.2 µM] | . | . | . | . | .
CCOC(=O)c1ccc(NC(=O)CC2C(=O)N(c3ccc(F)cc3)C(=O)N2Cc2cccnc2)cc1 (centres undefined) | . | -31.8 | -10.8% | . | . | -4.1%[46.1 µM]
COc1ccc(CN2CCN(C(=O)c3ccc(S(=O)(=O)NCc4ccco4)cc3)CC2)cc1 | 0.316µM* | -83.5* | ? | ? | -3.0% | ?
CCN(CC)CCCNC(=O)c1ccc(OCC(=O)Nc2ccccc2C(F)(F)F)c(OC)c1 | 11.2µM* | -33.0 | -1.7% | ? | 0.1% | ?
Cc1cccc(N2CCN(C(=O)C3CCN(S(=O)(=O)c4cccc5nsnc45)CC3)CC2C)c1 (centres undefined) | ? | ? | 25.1µM* | 11.2µM* | 22.0% | ?
COc1ccc([C@H]2CC(=O)C=C(c3cc(C)ccc3OC)C2)cc1 | . | -1.1 | -7.9% | 7.94µM* | -1.8% | .
COc1ccc(-c2c([C@H]3[C@H]4C=CC[C@@H](C)[C@@H]4C(=O)N3Cc3ccccc3)ccc3ccccc23)cc1 | . | ? | ? | 7.08µM* | 4.2% | .
NC(=O)C1CCN(C(=O)C2CCC(=O)N(Cc3ccc(Cl)cc3)C2)CC1 (centres undefined) | 11.2% | 51.3 | -23.7% | 31.0% | . | 4.7%
COc1ccc(Nc2cc(C)nc(NCc3ccccc3)n2)cc1 | ? | ? | ? | ? | -0.4% | ?
CCN(CC)S(=O)(=O)c1ccc2c(c1)N(CC(=O)Nc1ccc(OC)cc1)C(=O)CS2 | -19.7%[46.1 µM] | 11.1 | 7.4% | . | . | .
CCNc1c2c(oc(=O)c1N)CCCC2 | 5.2% | . | . | . | . | .
O=C(CSc1nc2ccccc2c(=O)n1-c1ccccc1)N1CCc2ccccc2C1 | ? | -94.1* | ? | 12.6µM* | -23.6% | 10µM*
COc1cccc(/C=N/NC(=O)CSc2nnc(C)n2-c2ccccc2)c1O | ? | 15.6 | 20.9% | 2.9% | 5.7% | ?
Cn1c(C(=O)N2CCN(c3nc4ccccc4s3)CC2)cc2sccc21 | -27.8% | -73.8* | ? | -12.2% | 3.1% | -0.7%
CCOC(=O)C1=C(C)NC(=O)NC1c1ccc(-c2ccc(Cl)cc2)o1 (centres undefined) | ? | 8.6 | ? | ? | 0.0% | -3.4%
